Source: PubChem BioAssay (NCI)
About 83,000 compounds went through this panel and 20% of them were active in at least one assay; those are over-represented in the sample as a whole.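 Method: cells in 96-well plates; compound added at one concentration; 48 h incubation; percent growth measured; values under 10 scored active.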 Active and inactive are the calls of the source.

What follows are molecules tested on ACHN renal (assay: NCI-60 one-dose screen, 48 h (100 = growth as untreated, 0 = no growth, -100 = all killed)). Conditions: 10 µM unless noted.

Structure (SMILES) | growth
Cn1cc(-c2cc3nc(-c4cn(C)c5ncccc45)cc(N)n3n2)c2cc(Cl)ccc21 | -94.4% (active)
CC12CC[C@@H]3[C@]4(C)COC(c5c(F)cccc5F)O[C@@H]4CC[C@@]3(C)[C@@H]1CC(C1=CCOC1=O)O2 (some centres not stated) | 35% (inactive)
Cc1nc(Nc2ncc(C(=O)Nc3c(C)cccc3Cl)s2)cc(N2CCN(CCCNC(=O)COc3ccc(C4CCC(=O)NC4=O)cc3)CC2)n1 (configuration not stated) | 8.27% (active)
Cn1cc(NC(=O)c2cc(NC(=O)c3ccc(/C=C/c4ccccc4)cc3)cn2C)cc1C(=O)NCCCN1CCOCC1 | 70.7% (inactive)
Cc1ccccc1[C@H]1C(C(=O)c2ccc(Cl)cc2)C2(N[C@@H]1c1ccccc1)C(=O)Nc1ccc(Br)cc12 (some centres not stated) | 7.11% (active)
Brc1ccc(N/N=C/c2c[nH]c3ccc(Br)cc23)nc1 | -22.8% (active)
C=C1CCC2C3(C)COC(c4ccccc4)OC3CCC2(C)C1CC(Sc1ccccc1)C1=CCOC1=O (configuration not stated) | 65.1% (inactive)
Clc1cccc(N/N=C/c2c[nH]c3ccc(Br)cc23)n1 | 10.6% (inactive)
COc1c(F)ccc(C(=O)Nc2ccc3nc(NC(=O)C4CCCN(S(=O)(=O)c5cccc(C(F)(F)F)c5)C4)sc3c2)c1F (configuration not stated) | 83.6% (inactive)
O=c1oc2ccc(Br)cc2cc1C1=CSc2nc3sc4c(c3c(=O)n2N=C1)CCCC4 | 99.4% (inactive)
CC(=O)/C=C/c1cccc2c1C(=O)NC(C)(c1cc3cc(Br)ccc3oc1=O)N2 (configuration not stated) | 22.7% (inactive)
O=c1[nH]c(=O)c2c(-c3cc4ccccc4oc3=O)ccnc2[nH]1 | 53.2% (inactive)
O=C(/C=C/Nc1ccc2oc(=O)ccc2c1)c1cc2cc(Br)ccc2oc1=O | 107% (inactive)
CC1(c2cc3cc(Cl)ccc3oc2=O)NC(=O)c2c(/C=C/C(=O)OC3CC4CCC3(C)C4(C)C)cccc2N1 (configuration not stated) | 61.7% (inactive)
COc1ccc(-c2ccnc(SCc3cc4ccccc4[nH]c3=O)n2)cc1OC | -76.6% (active)
CC12CC[C@@H]3[C@]4(C)COC(c5cn[nH]c5-c5cccc(Br)c5)O[C@@H]4CC[C@@]3(C)[C@@H]1CC(C1=CCOC1=O)O2 (some centres not stated) | 26.5% (inactive)

Structure (SMILES) | growth
O=C(c1ccc(OCCN2CCOCC2)cc1)C1[C@H](c2ccc(Cl)cc2)[C@@H](c2ccccc2)NC12C(=O)Nc1ccc(Br)cc12 (some centres not stated) | 5.53% (active)
COc1ccc2c(c1)c(/C=N/Nc1ccc3ccccc3n1)cn2C | -85.4% (active)
CN(C)CCOc1ccc(C(=O)C2[C@H](c3ccc(Cl)cc3)[C@@H](c3ccccc3)NC23C(=O)Nc2ccc(Br)cc23)cc1 (some centres not stated) | -27.9% (active)
O=c1[nH]c2ccc(Cl)cc2cc1CSc1nccc(-c2ccc(Cl)cc2)n1 | 20.2% (inactive)
COc1cccc(/C=C/c2nc3ccccc3c(=O)n2CC(=O)Nc2ccc(Cl)cc2)c1 | -1.49% (active)
CCCSc1nc(Nc2ccc(S(N)(=O)=O)cc2)c(C#N)c(-c2cc(OC)c(OC)c(OC)c2)n1 | 11.8% (inactive)
CC(/C=C1\SC(=S)N(CCCC(=O)NC(CC(C)C)C(=O)O)C1=O)=C\c1ccccc1 (configuration not stated) | 54.1% (inactive)
COc1ccc(/C=C/c2nc3ccccc3c(=O)n2CC(=O)Nc2ccc(Cl)cc2)cc1 | 50.7% (inactive)
Cn1cc(-c2cc3nc(-c4cn(C)c5ncc(Br)cc45)cc(N)n3n2)c2cc(Cl)ccc21 | -100% (active)
Cn1cc(-c2cc(N)n3nc(-c4cn(C)c5ncccc45)cc3n2)c2cccnc21 | 109% (inactive)
Cc1ccc([C@H]2C(C(=O)c3ccc(Cl)cc3)C3(N[C@@H]2c2ccccc2)C(=O)Nc2ccc(Cl)cc23)cc1 (some centres not stated) | 38.7% (inactive)
O=C(Cn1c(/C=C/c2ccccc2)nc2ccccc2c1=O)Nc1ccc(Cl)cc1 | -65.6% (active)
CC12CC[C@@H]3[C@]4(C)COC(c5cn[nH]c5-c5cccc(Cl)c5)O[C@@H]4CC[C@@]3(C)[C@@H]1CC(C1=CCOC1=O)O2 (some centres not stated) | 31.3% (inactive)
CCCCSc1nc(Nc2ccc(S(N)(=O)=O)cc2)c(C#N)c(-c2cc(OC)c(OC)c(OC)c2)n1 | 12.2% (inactive)
CCOC(=O)/C=C/c1cccc2c1C(=O)NC(C)(c1cc3cc(Cl)ccc3oc1=O)N2 (configuration not stated) | 10% (inactive)
O=C(c1ccc(OCCN2CCOCC2)cc1)C1[C@H](c2ccc(Cl)cc2)[C@@H](c2ccccc2)NC12C(=O)Nc1ccc(Cl)cc12 (some centres not stated) | 9.92% (active)
